Assay outcomes: PubChem BioAssay, National Center for Advancing Translational Sciences (NCATS)
An excerpt weighted towards active compounds, which were near 14% of everything screened.
AID923 – qHTS Assay for Allosteric/Competitive Inhibitors of Caspase-1: Spectroscopic Profiling in AFC Spectral Region; compound fluorescence, AFC spectral region (405/520 nm); Potency, µM (highest dose often 57.5 µM), hits mostly activators; hit rate 1.1% among 75,000
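Titrations up to 57 uM read every 20 sec for 3 min (405/520 nm) with 50 nM caspase 1 and 5 uM Ac-WEHD-AFC, pH 7.5 HEPES buffer. Fluorescence-vs-time intercept gave baseline, scaled against on-plate AFC standard.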
A350 autofl – qHTS Assay for Spectroscopic Profiling in A350 Spectral Region; Compound autofluorescence, 340/450 nm, Alexa 350 dye-equivalents; active compounds read high; max dye-equivalent concentration, M; hit rate 11% among 59,000; AID 590, 2007; in the data active means max dye-equivalent concentration above about 10 nM; inconclusive means mostly about 1.1 nM to 9.6 nM
HADH2 inhib – qHTS Assay for Inhibitors of HADH2 (Hydroxyacyl-Coenzyme A Dehydrogenase, Type II); 3-hydroxyacyl-CoA dehydrogenase type-2 (Homo sapiens), Q99714; recombinant HADH2, NADH fluorescence, beta-hydroxybutyryl-CoA; Potency, µM (series often up to 57.1 µM), hits mostly inhibitors; hit rate 3.4% among 73,000; AID 886, 2007; further: nearly all actives have a fitted effect of over 60% in size
Target sequence (Q99714 whole entry, looked up, one chain of several): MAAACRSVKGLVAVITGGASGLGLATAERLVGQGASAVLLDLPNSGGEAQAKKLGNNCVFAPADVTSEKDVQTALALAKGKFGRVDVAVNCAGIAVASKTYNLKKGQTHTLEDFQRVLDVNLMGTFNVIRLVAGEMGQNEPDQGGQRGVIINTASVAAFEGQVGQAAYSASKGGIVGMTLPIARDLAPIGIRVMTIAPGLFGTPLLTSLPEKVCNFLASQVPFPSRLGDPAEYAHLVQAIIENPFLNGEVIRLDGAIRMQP
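Activity measured as NADH fluorescence gain (360/450 nm), taken as the change between first and last reads of a 4-min kinetic run. Conditions: pH 9.0 Tris buffer, 20 nM E. coli-expressed His-tagged enzyme, 1 mM NAD+, 90 uM beta-hydroxybutyryl-CoA; 15-min compound preincubation.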
HSD17B inhib – qHTS Assay for Inhibitors of HSD17B4, hydroxysteroid (17-beta) dehydrogenase 4. hit rate 7.6% among 75,000. Potency, µM (titrated, usually from 57.1 µM), actives largely listed as inhibitors. recombinant HSD17B10, NADH fluorescence kinetic;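 further: the protocol describes HADH2 (HSD17B10) and not the HSD17B4 of the title; nearly all actives have a fitted effect of over 70% in size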
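Enzyme plus compound, 15 min room temperature; substrate mix added (NAD+ 1 mM, beta-hydroxybutyryl-CoA 90 uM final); plates read kinetically for NADH fluorescence. HADH2 was His-tagged, E. coli-derived, 20 nM.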
4MU fluor – qHTS Assay for Spectroscopic Profiling in 4-MU Spectral Region; compound autofluorescence, 340/450 nm, 4-MU equivalents; active compounds read high; AID 589, 2007; max dye-equivalent concentration, M; hit rate 11% among 59,000; in the data active means max dye-equivalent concentration above about 10 nM; inconclusive means mostly about 1.1 nM to 9.6 nM
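Compounds in 100 mM Tris, pH 8.0, incubated 15 min at room temperature, then fluorescence read at 340 nm excitation/450 nm emission. Signal converted to 4-MU dye-equivalent concentration using an on-plate six-point 4-MU standard curve.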
CRE-bla Fsk – Cell signaling CRE-BLA (Fsk stim) | CHO CRE-bla reporter (cAMP response element driving beta-lactamase), forskolin EC10, beta-lactamase ratio | Potency, µM (top dose mostly 38.2 µM), actives largely listed as activators | hit rate 2.5% among 71,000; active means well fitted activation curve with a large enough effect in the signal ratio, with a control signal flat, not every such curve was filed as active; inconclusive means small, poorly fitted or top-dose-only effect, or effect the other way, or a change in a side signal; the % refers to the signal ratio
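CRE-bla CHO reporter cells treated with compound titration plus EC10 NKH 477 (water-soluble forskolin), incubated 3 h at 37 °C; CCF4 loading 2 h at room temperature, 460/530 nm emission ratio read, AC50 values derived for positive or negative modulators.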
Hits are given with their value; [ ] = dose if it differs, or a comment. Unless noted, the call rests on the fitted dose curve; in most records, active means well fitted curve in the direction sought with a large enough effect; inconclusive means small, poorly fitted or top-dose-only effect, or another doubt; inactive means no such curve, though single readings can be large; an effect the other way counts as inactive or inconclusive.

How did CSc1nc2c(c(=O)[nH]1)C(c1ccncc1)C(C(=O)OC(C)C)=C(C)N2 (configuration not stated) do in these assays?
AID923: inactive; A350 autofl: 1.73e-08M; HADH2 inhib: inactive; HSD17B inhib: inactive; 4MU fluor: 1.49e-08M; CRE-bla Fsk: inactive

Results for O=C1C2C3C=CC(C3)C2C(=O)N1Cc1ccccc1 (configuration not stated) ?
AID923: inactive; A350 autofl: inactive; HADH2 inhib: inactive; HSD17B inhib: inactive; 4MU fluor: inactive; CRE-bla Fsk: 1µM

How did CCOC(=O)C(C)c1nc2ccccc2[nH]c1=O (configuration not stated) do in these assays?
A350 autofl: 1.11e-07M; 4MU fluor: 9.29e-08M

What do the screens show for `O=C(O)Cn1c(=O)oc2cc(S(=O)(=O)NC3CCCCC3)ccc21`?
AID923: inactive; HADH2 inhib: inactive; HSD17B inhib: inactive; CRE-bla Fsk: inactive

What do the screens show for `O=C(NCCO)c1ccc(Cc2nc3ccccc3[nH]2)cc1`?
AID923: inactive; HADH2 inhib: inactive; HSD17B inhib: inactive

Results for COc1ccc(OC)c(NC(=O)Cn2cc(C(=O)c3ccco3)c3ccccc32)c1 ?
AID923: inactive; A350 autofl: 1.5e-08M; HADH2 inhib: inactive; HSD17B inhib: inconclusive; 4MU fluor: 1.8e-08M; CRE-bla Fsk: inconclusive

How did COc1c(C)cc(Br)cc1C(=O)Nc1ccc(N2CCN(S(C)(=O)=O)CC2)cc1 do in these assays?
AID923: inactive; A350 autofl: inactive; HADH2 inhib: inactive; HSD17B inhib: inconclusive; 4MU fluor: inactive; CRE-bla Fsk: inactive

What do the screens show for `CCCNC(=O)OC[C@@H]1O[C@H](CCO/N=C(\C)CCC(=O)OC[C@@H]2O[C@H](C#Cc3ccccc3)C=C[C@@H]2Oc2ccc(C)cc2)C=C[C@@H]1Oc1ccc(OC)cc1`?
AID923: inactive[11.5 µM]; HADH2 inhib: inactive[11.4 µM]; HSD17B inhib: inactive[11.4 µM]

What do the screens show for `C=CCSc1nc2c(c(=O)[nH]c(=O)n2C)n1CC`?
AID923: inactive; A350 autofl: inactive; HADH2 inhib: inconclusive; HSD17B inhib: inactive; 4MU fluor: inactive; CRE-bla Fsk: inconclusive

Results for Cc1nc2ccccn2c1-c1nnco1 ?
AID923: inactive; A350 autofl: inconclusive; HADH2 inhib: inconclusive; HSD17B inhib: 32µM; 4MU fluor: inconclusive; CRE-bla Fsk: inconclusive

How did Cc1ccc(NC(=O)c2oc3ccc(S(=O)(=O)N4CCOCC4)cc3c2C)cc1C do in these assays?
AID923: inactive; A350 autofl: inconclusive; HADH2 inhib: inactive; HSD17B inhib: 25.1µM; 4MU fluor: inconclusive; CRE-bla Fsk: inactive

Results for O=C(Cn1cnc2c(nnn2-c2ccccc2)c1=O)NCCc1ccccc1 ?
AID923: inactive; HADH2 inhib: inactive; HSD17B inhib: inactive; CRE-bla Fsk: 13µM

What do the screens show for `Nc1ccccc1SCC(=O)N1CCc2ccccc21`?
AID923: inactive; A350 autofl: inactive; HADH2 inhib: inactive; HSD17B inhib: inactive; 4MU fluor: inactive; CRE-bla Fsk: inactive

What do the screens show for `CCOC(=O)c1cccc(S(=O)(=O)N(CCO)Cc2cc3cc(OC)ccc3[nH]c2=O)c1`?
AID923: inactive; A350 autofl: 5.3e-08M; HADH2 inhib: inactive; HSD17B inhib: inconclusive; 4MU fluor: 6.19e-08M; CRE-bla Fsk: inactive

How did N#Cc1nc(-c2cccs2)oc1NCC1CCCO1 (configuration not stated) do in these assays?
AID923: inactive; A350 autofl: 3.59e-06M; HADH2 inhib: 5.01µM; HSD17B inhib: 31.6µM; 4MU fluor: 2.81e-06M; CRE-bla Fsk: inactive

Results for O=C(c1ccco1)N1CCN(Cc2ccccc2C(F)(F)F)CC1 ?
AID923: inactive; HADH2 inhib: inactive[11.4 µM]; HSD17B inhib: inactive; CRE-bla Fsk: inconclusive

Results for CCCn1c(-c2ccc(F)cc2)nc2c(NCCN3CCCCC3)nc(C)nc21 ?
AID923: inactive; HADH2 inhib: inactive; HSD17B inhib: 32µM; CRE-bla Fsk: inactive

How did Cc1cc(C)c2cc(C(O)c3nnnn3Cc3ccccc3)c(=O)[nH]c2c1 (configuration not stated) do in these assays?
AID923: inactive; A350 autofl: inconclusive; HADH2 inhib: inactive; HSD17B inhib: inconclusive; 4MU fluor: inconclusive; CRE-bla Fsk: inactive

Results for O=C(Cc1ccccc1)Nc1ccc2oc(-c3ccncc3)nc2c1 ?
AID923: inactive; A350 autofl: 1e-08M; HADH2 inhib: inactive; HSD17B inhib: 25µM; 4MU fluor: 1.1e-08M; CRE-bla Fsk: inactive

How did O=C1[C@H]2[C@H]3[C@H](O)[C@H](O)C/C(=N/OC[C@@H](O)COCc4ccco4)[C@H]3CC[C@@H]2C(=O)N1c1cccc(Oc2ccccc2)c1 do in these assays?
AID923: inactive[11.5 µM]; HADH2 inhib: inactive[11.4 µM]; HSD17B inhib: inactive[11.4 µM]

Results for CC1(O)C(=O)C=C2C=C3CCCN3C=C2C1=O (configuration not stated) ?
AID923: inactive[11.5 µM]; HADH2 inhib: inactive[11.4 µM]; HSD17B inhib: inactive[11.4 µM]

How did c1ccc(CNc2ccc3ccccc3n2)nc1 do in these assays?
AID923: inactive; HADH2 inhib: inconclusive; HSD17B inhib: 20µM; CRE-bla Fsk: inactive

How did CCn1c(SCC(=O)c2ccc3c(c2)OCCO3)nnc1C(C)C do in these assays?
AID923: inactive; A350 autofl: 1e-08M; HADH2 inhib: inconclusive; HSD17B inhib: inactive; 4MU fluor: inconclusive; CRE-bla Fsk: inactive

Results for CN(C)c1nc(-c2cccc(C#N)c2)nc2ccccc12 ?
AID923: inactive; A350 autofl: inactive; HADH2 inhib: inactive; HSD17B inhib: inconclusive; 4MU fluor: inactive; CRE-bla Fsk: inconclusive

Results for CC(NC(=O)c1cc(-c2ccc(O)cc2)on1)c1ccccc1 (configuration not stated) ?
AID923: inactive; HADH2 inhib: inactive; HSD17B inhib: inactive; CRE-bla Fsk: inconclusive

What do the screens show for `CCOC(=O)CSc1nnc(C)c(=O)[nH]1`?
A350 autofl: inactive; 4MU fluor: inactive

How did CCN(CC)S(=O)(=O)c1ccccc1/C=N\O do in these assays?
AID923: inactive; A350 autofl: 1.9e-08M; HADH2 inhib: inactive; HSD17B inhib: inactive; 4MU fluor: 1.8e-08M; CRE-bla Fsk: inactive

What do the screens show for `COc1ccc(C(=O)c2c(C)oc3ccc(O)c(CN4CCOCC4)c23)cc1`?
AID923: inactive; HADH2 inhib: inactive; HSD17B inhib: inactive
